Rows were chosen to be rich in hits. Some 6.6% of all compounds tested hit in one or more screens of this group.
KB-3-1 cytotox: KB-3-1 parental cell cytotoxicity | Potency, µM (doses to about 46.1 µM), most hits filed as cytotoxic | KB-3-1 viability, CellTiter-Glo ATP luminescence, 72 h | 400,000 compounds, 1.4% hits; note: % is set by controls: 0 for no effect and ±100 for the full control effect; nearly all actives have a fitted effect of over 60% in size
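Cells are dispensed, compounds pinned in, plates held at 37 °C for 72 h, then CellTiter-Glo is added and luminescence read after 10 minutes. Cell line: parental KB-3-1 in phenol-red-free DMEM, 10% FBS.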
HT1080 IDH1KD tx: HT-1080 IDH1 knockdown cell toxicity (counter line); HT-1080 IDH1 knockdown viability, ATP luminescence, 48 h; Potency, µM (top dose mostly 46.1 µM), for inactives: at the highest dose activity, negative = toxicity, most hits filed as cytotoxic; 360,000 compounds, 2% hits;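 note: 0% = DMSO wells and -100% = cell-free medium wells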
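Using the IDH1-knockdown HT-1080 line run in the same batch and compound series as the NT line, viability after 48 h at 37 °C was determined by CellTiter-Glo luminescence and expressed as % activity.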
TGFb inhibitor: blocks TGF-b signaling; AID 588855; 410,000 compounds, 1.2% hits; Potency, µM (series often up to 46.1 µM), inactives show at the top dose activity, negative = inhibition, actives largely listed as inhibitors; HepG2 CAGA-GFP TGF-b/SMAD3 reporter, GFP fluorescence, 18 h; TGF-beta stimulated, 500 pg/mL final; note: % is set by controls: 0 for no effect and ±100 for the full control effect; nearly all actives have a fitted effect of over 65% in size
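Per well, imaged GFP fluorescence of HEPG2 CAGA-GFP cells gives the signal; cells get compound, then TGF-beta (500 pg/mL final), 18 h at 37 degrees C; %Activity versus -TGF-beta and +DMSO controls.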
HepG2 viability: kills HepG2 cells in TGF-b inhibitor counter-screen; Potency, µM (titrated, usually from 46.1 µM), for the others: at the top dose activity change, negative = cytotoxicity, hits mostly cytotoxic; 410,000 compounds, 0.76% hits; HepG2 CAGA-GFP viability, ATP luminescence, 18 h; AID 588856
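CellTiter-Glo luminescence gave cytotoxicity after 18 hours at 37 degrees C. The cells were HepG2 CAGA-GFP in 1% FBS DMEM, stimulated with 500 pg/mL TGF-beta after compound addition. %Activity was normalised to no-cell wells (complete cell-killing) and DMSO (no toxicity), and curves were fitted and classified.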
KB-V1 cytotox: KB-V1 MDR subline cytotoxicity; KB-V1 MDR cells viability, CellTiter-Glo, 72 h; 400,000 compounds, 3.4% hits; Potency, µM (doses to about 46.1 µM), hits mostly cytotoxic; note: % is set by controls: 0 for no effect and ±100 for the full control effect; nearly all actives have a fitted effect of over 60% in size
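Cytotoxicity via CellTiter-Glo luminescence after 72 h compound exposure at 37 degrees C. Cells: drug-selected KB-V1 line, DMEM phenol-red free plus 10% FBS. Compounds tested at multiple concentrations; normalized data fitted to concentration-effect curves.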
HT1080-NT tox: kills 2HG-producing HT-1080-NT fibrosarcoma cells | HT-1080-NT fibrosarcoma viability, CellTiter-Glo ATP luminescence, 48 h | Potency, µM (doses to about 46.1 µM), inactives show at the highest dose activity, negative = less viability, most hits filed as cytotoxic | 360,000 compounds, 1.6% hits | AID 686970;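 note: NT is the 2HG producing partner of a matched IDH1 knockdown line; 0% = DMSO-treated cells and -100% = media-only wells without cells; nearly all actives have a fitted effect of over 55% in size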
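Viability of the 2HG-overproducing fibrosarcoma line after 48 hours of compound exposure at 37 degrees C was determined by luminescence with CellTiter-Glo, and concentration-effect curves were then fitted and categorized.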
* = called active by the depositor; i = inactive; ? = inconclusive; . = no result shown; ! = a repeat was not active; [ ] = dose if it differs, or a comment. Calls come from the whole dose curve; as a rule, active = well fitted curve in the direction sought with a large enough effect; inconclusive = small, poorly fitted or top-dose-only effect, or another doubt; inactive = no such curve, though single readings can be large; an effect the other way counts as inactive or inconclusive. Potency is the fitted concentration of half-maximal effect.

SMILES	KB-3-1 cytotox	HT1080 IDH1KD tx	TGFb inhibitor	HepG2 viability	KB-V1 cytotox	HT1080-NT tox
CCOc1ccc(S(=O)(=O)NCc2cccs2)cc1	i	-13%	14%	-24%	i	5%
Cc1cc(NC(=O)C(C)SCC(=O)N(Cc2ccccc2)c2ccccc2)no1 (stereo not given)	?	-23%	-16%	-4%	6.5µM*	-10%
O=C(Cn1ncc2c3ccccc3n(Cc3ccc(Cl)cc3)c2c1=O)NCc1ccccn1	i	.	53%	30%	i	.
O=C(OCn1ncc(Cl)c(Cl)c1=O)c1ccc(C(F)(F)F)cc1	7.3µM*	?	-13%	10µM*	6.5µM*	?
CCOc1ccc2nc(NC(=O)c3ccoc3C)sc2c1	10µM*	3.7µM*	-15%	1.8µM*	8.2µM*	2.3µM*
Cn1c(=O)c2c(-c3cccc(Br)c3)n(CCO)cc2n(C)c1=O	i	.	-1%	-17%	i	.
COc1cc(/C=C/c2ccc3ccccc3n2)cc(OC)c1OC	2.6µM*	.	-13%	-27%	?	.
CCCOc1ccc(-c2nc(C#N)c(N3CCc4ccccc4C3)o2)cc1	i	-16%	15%	-29%	16µM*	7%
CCn1c(=O)c(C(=O)CN2CCCc3ccccc32)c(N)n(Cc2ccccc2)c1=O	?	-21%	11µM*!	-18%	?	-13%
COC(=O)c1ccc2nc(-c3ccc(Cl)cc3)c(Cc3ccsc3)n2c1	?	17%	.	.	21µM*	13%
OC(COCc1ccccc1)Cn1cnc2ccccc21 (stereo not given)	i	0%	-9%	-24%	16µM*	9%
CN1CC=C2C(C#N)=C(N)C(C#N)(C#N)C(CCc3ccccc3)C2C1 (stereo not given)	i	-9%	65%	-18%	18µM*	-11%
Cc1c(C(=O)Nc2cccc(-c3nc4ccccc4s3)c2)oc2ccc(F)cc12	i	.	-31%	-11%	i	.
CCCN(C(=O)c1sc2nc3n(c(=O)c2c1C)CCCC3)c1ccccc1C	?	.	-10%	-34%	?	.
COc1cc(NC(=O)COCc2cc(-c3ccc(F)cc3)on2)cc(OC)c1OC	?	.	?	-9%	i	.
O=C(c1cccs1)N1CCc2c([nH]c3ccccc23)C1c1ccccn1 (stereo not given)	?	-9%	-4%	-22%	i	-1%
CC1CC(C)(C)NC(=S)N1CCC(=O)Nc1ccc2c(c1)OCCO2 (stereo not given)	23µM*	?	-23%	-37%	?	?
CCCOc1ccc(-c2nc(C#N)c(N3CCC(C(N)=O)CC3)o2)cc1	i	?	26%	-54%	23µM*	?
CCC(=O)NC(c1ccc(OC)c(OC)c1)c1cc(Cl)c2cccnc2c1O (stereo not given)	3.3µM*!	?	?	-1%	?	?
Cc1ccccc1OCCNc1cc(N2CC(C)NC(C)C2)ccc1[N+](=O)[O-] (stereo not given)	?	?	?	-116%	21µM*	?
CC(=O)N1CCC(N(Cc2ccco2)C(=O)Nc2ccc(C)c(Cl)c2)CC1	i	.	-6%	-8%	?	.
Cc1ccc(OCC(=O)Nc2nonc2-c2ccc(C)c(C)c2)cc1C	i	.	-28%	-32%	i	.
COc1cccc(S(=O)(=O)Nc2ccc3c(c2)C(=O)N(C)C[C@H](OC)[C@H](C)CN[C@@H](C)CO3)c1	i	13%	.	.	i	20%
Cc1ccc(C(=O)c2cc([N+](=O)[O-])ccc2N2CCOCC2)cc1	2.1µM*	7.3µM*	-2%	0%	0.82µM*	5.2µM*
CCc1cccc(CC)c1N1C(=O)C2=C(SCCCS2)C1=O	i	-21%	-22%	-60%	?	-4%
SMILES	KB-3-1 cytotox	HT1080 IDH1KD tx	TGFb inhibitor	HepG2 viability	KB-V1 cytotox	HT1080-NT tox
Cc1nc(-c2ccccc2)sc1-c1ccc(SCC(=O)Nc2ccccc2)nn1	i	.	-10%	-9%	i	.
N#C/C(=C\c1cn(CC(=O)N2CCCC2)c2ccccc12)C(=O)NCc1ccc2c(c1)OCO2	i	1%	8%	0%	i	18%
O=C(COC(=O)/C=C/c1ccco1)NCCN1C(=O)CSC1=O	i	9%	-1%	4%	i	14%
COC(=O)c1c(C(=O)OC)c(-c2ccc(C)cc2)n2c1CCC2	i	-3%	-4%	-3%	15µM*	6%
C1=CN2CC=Cc3cc(/C=C/c4ccnc5ccccc45)cc(c32)C1	i	.	125%	-20%	i	.
COc1ccccc1NC(=O)CSc1nnc(N)s1	i	.	-5%	3%	i	.
O=C(Nc1cccc(Cl)c1)Nc1nccs1	i	-1%	?	-30%	i	-10%
CCOc1ccc(C(=O)NCC(c2ccc3c(c2)OCO3)N2CCN(C)CC2)cc1 (stereo not given)	i	.	-12%	-7%	i	.
Cc1cc(CN(C)C(=O)c2cc(COc3ccc(F)cc3Cl)on2)n[nH]1	i	-3%	8%	2%	21µM*	4%
CCN(CC)CCCNC(=O)CSc1nc(-c2ccc(OC)cc2)cc(C(F)(F)F)n1	i	.	-6%	-27%	i	.
CCCC(C(=O)NC1CCCC1)N(C(=O)Cn1nnc(-c2ccc(C)o2)n1)C1CCCC1 (stereo not given)	i	-25%	3%	7%	4.1µM*	-18%
Cc1ccc(Nc2nc(NCc3ccco3)nc3nccnc23)c(C)c1	i	.	2%	7%	i	.
CCCCc1ccc(-n2nc3cc(C)c(NC(=O)c4ccc(C#N)cc4F)cc3n2)cc1	i	.	-6%	17%	?	.
NC(=NCCc1ccc(Cl)cc1)NS(=O)(=O)c1ccc(F)cc1	?	-2%	-2%	-11%	15µM*	5%
CCc1noc(C)c1C(=O)N1CCN(S(=O)(=O)c2c(C)c(C)cc(C)c2C)CC1	i	13%	-1%	11%	10µM*	1%
CCOc1c(Br)cc(/C=C(\C#N)C(=O)NC2CC2)cc1OC	i	?	-25%	-33%	?	23µM*
Nc1nc(N)c(-c2cccc(C(F)(F)F)c2)c(Cc2cccc(C(F)(F)F)c2)n1	7.3µM*	4.6µM*	?	8.9µM*	?	?
Cn1cc(/C=C/c2cc[n+](C)cc2)c2cc(Cl)ccc21	0.92µM*	?	102%	-6%	i	-15%
c1cc2c3c(c1)CCC[N+]3(C1CCCCC1)CCC2	?	.	-25%	-11%	i	.
Cc1ccc(NS(=O)(=O)c2ccc3oc(=O)c4ncn(C)c4c3c2)cc1C	i	.	-15%	-27%	i	.

Compound activity as filed in PubChem.
